“And” between values parts separate entries of the source, which are not always exact repeats. Equal entries are not always repeated. The source made the active and inactive calls. Cut-off read from the data, not from the text of the source, unless noted: active = inhibition above about 80%; inactive = the rest.
Key:
[1] = liver-stage malaria parasite growth inhibition, primary screen, cell-based, HepG2, luciferase luminescence, HepG2 viability (AID 624349; in the data active = parasite load remaining mostly below about 12%, no sharp cut-off; inactive = mostly above about 10%;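 note: 100% = mean of DMSO negative control wells on the same plate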); details: P. berghei liver stage in HepG2, luciferase luminescence, concentration not given here; parasite load remaining: stronger effect = lower value; viability: measured here: HepG2 viability without parasites
[2] = sensitizers of A549 cells to miR-34 induction, primary screen, imaging, A549 dox-inducible miR-34, nuclei and caspase counts (AID 1347080;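 active = compounds whose cell count with miR-34 switched on is under 0.7 times the count with it off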); details: A549 miR-34 inducible, Hoechst nuclei count, 48 h
[3] = survival rescue of mitochondrial mutant cells in low glucose, primary screen, MELAS cybrids, Rieske KO mouse fibroblasts, CellTiter-Glo (AID 1508586;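 active = mean z-score across replicates of 1.96 or higher in either the MELAS or the Rieske mutant cell line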;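 note: z relative to plate mean and SD of compound and empty wells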)
[4] = viability rescue of complex I mutant cybrids, primary screen, cell-based, galactose medium, ATP luminescence (AID 1645843;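 active = z-score of at least 1.8 in each of two replicates, scored against plate mean and spread of sample wells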;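 note: positive z means more ATP and so rescue of galactose-driven cybrid death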); details: complex I mutant cybrid cells, 72 h, stronger effect = higher value
[5] = LFS_MB_P medulloblastoma growth inhibition, cell-based, chromothripsis tumors, cisplatin or BGB combos (AID 1671449); details: LFS_MB_P medulloblastoma cells;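 note: cells exposed for 96 hours; 0% = vehicle DMSO and 100% = killing by high DMSO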
[6] = HDN33 neuroblastoma growth inhibition, cell-based, chromothripsis tumors, cisplatin or BGB combos (AID 1671450); details: HDN33 neuroblastoma cells, stronger effect = higher value;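 note: cells exposed to compound for four days; 0% = vehicle DMSO and 100% = cell killing by high DMSO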
[7] = ICB984 medulloblastoma cell growth inhibition, synergistic combos for chromothripsis tumors, cisplatin or BGB combos (AID 1671451; call rule not given here;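 note: cells exposed for 96 hours before readout; 0% = vehicle DMSO and 100% = killing by high DMSO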); details: ICB984 medulloblastoma cells, drug combinations, stronger effect = higher value
[8] = LFS_MB_1R medulloblastoma cell growth inhibition, synergistic combos for chromothripsis tumors, cisplatin or BGB combos (AID 1671452); details: LFS_MB_1R medulloblastoma cells, stronger effect = higher value;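 note: cells exposed for 96 hours before readout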
[9] = HTB85 osteosarcoma cell growth inhibition, synergistic combos for chromothripsis tumors, BGB or cisplatin IC20 combos (AID 1671453); details: HTB85 osteosarcoma cells, drug combinations, stronger effect = higher value;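 note: cells exposed for 96 hours before readout; 0% = vehicle DMSO and 100% = high DMSO killing control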
[10] = CRL2098 osteosarcoma cell growth inhibition, synergistic combos for chromothripsis tumors, BGB or cisplatin IC20 combos (AID 1671454); details: CRL2098 osteosarcoma cells, drug combinations, stronger effect = higher value;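 note: cells exposed for 96 h before readout; 0% = vehicle DMSO and 100% = killing by high DMSO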
[11] = HD-MB03 medulloblastoma cell growth inhibition, synergistic combos for chromothripsis tumors, BGB or cisplatin IC20 combos (AID 1671455; in the data active = inhibition above about 83%;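 note: 0% = vehicle DMSO and 100% = high DMSO as cytotoxic control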); details: HD-MB03 medulloblastoma cells, stronger effect = higher value
[12] = UWB1.289 ovarian carcinoma cell growth inhibition, synergistic combos for chromothripsis tumors, BGB or cisplatin combos (AID 1671456); details: UWB1.289 ovarian carcinoma cells, stronger effect = higher value;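 note: cells exposed to compound for four days; 0% = vehicle DMSO and 100% = killing by high DMSO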
[13] = LFS_MB_2R medulloblastoma cell growth inhibition, synergistic combos for chromothripsis tumors, cisplatin combos (AID 1671457); details: LFS_MB_2R medulloblastoma cells, stronger effect = higher value;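 note: cells exposed to compound for four days before readout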
[14] = MDA-MB-436 breast carcinoma cell growth inhibition, synergistic combos for chromothripsis tumors, BGB or cisplatin combos (AID 1671458; call rule not given here;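 note: cells exposed for 96 hours; 0% = vehicle DMSO and 100% = killing by high DMSO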); details: MDA-MB-436 breast carcinoma growth inhibition, drug combinations, stronger effect = higher value
[15] = UWB1.289_BRCA1 ovarian cancer growth, cell-based, BGB or cisplatin combinations (AID 1671459); details: UWB1.289 BRCA1 ovarian carcinoma, drug combinations, stronger effect = higher value
[16] = human astrocyte viability loss, single and combined drugs, cytotoxicity control for chromothriptic childhood tumor combination screen, cell-based, BGB or cisplatin IC20 combos (AID 1671460); details: Human astrocytes, drug combinations, stronger effect = higher value;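 note: cells exposed to compounds for 96 hours before viability readout; 0% = vehicle and 100% = killing control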
[17] = growth inhibition of BT084 medulloblastoma cells, cell-based, ICGC_MB145, cisplatin and BGB IC40 combos (AID 1671461); details: drug combinations, stronger effect = higher value;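 note: cells exposed to drugs for 96 hours; 0% = vehicle DMSO and 100% = high DMSO full killing control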
[18] = growth inhibition of RCMB18 medulloblastoma cells, cell-based, cisplatin and BGB IC40 combos (AID 1671462); details: stronger effect = higher value;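 note: cells exposed to compound for four days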
[19] = growth inhibition of CRL1545 osteosarcoma cells, cell-based, cisplatin and BGB IC20 combos (AID 1671464); details: stronger effect = higher value;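 note: cells exposed to compound for 96 hours before readout; 0% = vehicle DMSO and 100% = high DMSO killing control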
[20] = stronger effect = lower value, cell number ratio, induced over uninduced
[21] = measured here: relative caspase fold change +Dox/-Dox
[22] = measured here: total cells with miR-34 induction, stronger effect = lower value
[23] = measured here: total cells without miR-34 induction
[24] = MELAS cybrid survival, CellTiter-Glo 48 h, stronger effect = higher value
[25] = Rieske KO mouse fibroblast survival, CellTiter-Glo 72 h
[26] = measured here: combination with BGB IC40, at 0.05 µM
[27] = measured here: with BGB IC20 combination, at 0.5 µM
[28] = measured here: with cisplatin IC20 combination, at 0.5 µM
[29] = measured here: combination with cisplatin, at 0.5 µM
[30] = measured here: combination with cisplatin, at 5 µM

SMILES: CN1C[C@H](C(=O)N[C@]2(C)O[C@@]3(O)[C@@H]4CCCN4C(=O)[C@H](Cc4ccccc4)N3C2=O)CC2c3cccc4[nH]cc(c34)C[C@H]21 (some centres not stated)
- parasite load remaining [1]: 81.9% (inactive) and 39.4% (inactive)
- viability [1]: 69.3% and 96.5%
- fold change [2, 20]: 0.973 (inactive) and 0.855 (inactive)
- fold change [2, 21]: 1.1 and 1.21
- cell count [2, 22]: 7780 and 9120
- cell count [2, 23]: 8000 and 10700
- z-score [3, 24]: -0.956 (inactive)
- z-score [3, 25]: -0.402
- z-score [4]: 0.325 (inactive)

SMILES: CC[C@@H]1OC(=O)C[C@H](O)[C@@H](C)[C@@H](O[C@@H]2O[C@H](C)[C@@H](O[C@H]3C[C@@](C)(O)[C@@H](O)[C@H](C)O3)[C@H](N(C)C)[C@H]2O)[C@@H](C=O)C[C@@H](C)C(=O)/C=C/C(C)=C\[C@@H]1CO[C@H]1O[C@@H](C)[C@H](O)[C@H](OC)[C@@H]1OC
- parasite load remaining [1]: 27.3% (inactive)
- viability [1]: 67%
- fold change [2, 20]: 0.839 (inactive)
- fold change [2, 21]: 1.48
- cell count [2, 22]: 9360
- cell count [2, 23]: 11200
- z-score [3, 24]: 0.258 (inactive)
- z-score [3, 25]: -0.691
- z-score [4]: 0.54 (inactive)

SMILES: CCC(=O)OCC(=O)[C@@]1(OC(=O)CC)[C@@H](C)C[C@H]2[C@@H]3CCC4=CC(=O)C=C[C@]4(C)C3(F)[C@@H](O)C[C@@]21C (some centres not stated)
- parasite load remaining [1]: 19.5% (inactive)
- viability [1]: 67%
- fold change [2, 20]: 0.837 (inactive)
- fold change [2, 21]: 1.41
- cell count [2, 22]: 6650
- cell count [2, 23]: 7940
- z-score [3, 24]: 0.189 (inactive)
- z-score [3, 25]: 1.36
- z-score [4]: 0.155 (inactive)

SMILES: Cc1cn(C2C=CC(CO)O2)c(=O)[nH]c1=O (configuration not stated)
- fold change [2, 20]: 0.962 (inactive) and 0.935 (inactive)
- fold change [2, 21]: 1.05 and 0.911
- cell count [2, 22]: 8970 and 7330
- cell count [2, 23]: 9320 and 7840
- z-score [3, 24]: -0.48 (inactive)
- z-score [3, 25]: 0.518
- z-score [4]: 0.42 (inactive)
- inhibition ([5]; at 0.5 µM, stronger effect = higher value): -20.9% (inactive)
- inhibition ([5]; measured here: combination with BGB IC20, at 0.005 µM): -5.29%
- inhibition ([5]; measured here: combination with BGB IC40, at 0.005 µM): -35%
- inhibition [5, 26]: -15.2%
- inhibition ([5]; measured here: combination with cisplatin, at 0.5 µM, stronger effect = higher value): -28.2%
- inhibition ([5]; measured here: combination with cisplatin, at 5 µM, stronger effect = higher value): -24.4%
- inhibition ([6]; BGB combo, at 5 µM): -42.2%
- inhibition ([6]; at 0.5 µM): -34.4% (inactive)
- inhibition ([6]; cisplatin combo, at 5 µM): -46.6%
- inhibition [6, 27]: -50.9%
- inhibition [6, 28]: -24.2%
- inhibition ([6]; single agent, at 5 µM): -41%
- inhibition ([7]; BGB IC20 combo, at 0.005 µM): -4.4%
- inhibition ([7]; BGB IC40 combo, at 0.005 µM): -46.7%
- inhibition ([7]; BGB IC40 combo, at 0.05 µM): -3.74%
- inhibition ([7]; at 0.5 µM): -26.7% (inactive)
- inhibition ([7]; cisplatin combo, at 0.05 µM): -6.64%
- inhibition ([7]; cisplatin combo, at 0.5 µM): -35.4%
- inhibition ([7]; cisplatin combo, at 5 µM): -36.2%
- inhibition ([7]; measured here: 5 uM single agent, at 5 µM): -29.8%
- inhibition ([8]; at 0.5 µM): -29.1% (inactive)
- inhibition [8, 26]: -18.5%
- inhibition [8, 29]: -42.3%
- inhibition [8, 30]: -74.7%
- inhibition ([9]; at 0.5 µM): -32.3% (inactive)
- inhibition ([9]; measured here: with BGB IC20, at 0.5 µM): -52.5%
- inhibition ([9]; measured here: with BGB IC20, at 5 µM): -73.7%
- inhibition ([9]; measured here: with cisplatin IC20, at 0.5 µM): -25.1%
- inhibition ([9]; measured here: with cisplatin IC20, at 5 µM): -14.5%
- inhibition ([9]; single agent, at 5 µM): 6.05%
- inhibition ([10]; at 0.5 µM): -98.7% (inactive)
- inhibition ([10]; measured here: combination with BGB at IC20, at 0.5 µM): -91.8%
- inhibition ([10]; measured here: combination with cisplatin at IC20, at 0.5 µM): -105%
- inhibition ([11]; at 0.5 µM): -18.8% (inactive)
- inhibition ([11]; measured here: combo with BGB at IC20, at 0.5 µM): -15.9%
- inhibition ([11]; measured here: combo with cisplatin at IC20, at 0.5 µM): -28%
- inhibition ([12]; at 0.5 µM): -10.5% (inactive)
- inhibition ([12]; measured here: inhibition with BGB combination, at 0.05 µM): -4.7%
- inhibition ([12]; measured here: inhibition with cisplatin combination, at 0.05 µM): -16.8%
- inhibition ([13]; at 0.5 µM): -12.5% (inactive)
- inhibition [13, 29]: -17.8%
- inhibition [13, 30]: -34.1%
- inhibition ([14]; at 0.5 µM): -24% (inactive)
- inhibition ([14]; measured here: BGB combination, at 0.5 µM): -19.7%
- inhibition ([14]; measured here: BGB combination, at 5 µM): -23.5%
- inhibition ([14]; measured here: cisplatin combination, at 0.5 µM): -37.6%
- inhibition ([14]; measured here: cisplatin combination, at 5 µM): -21%
- inhibition ([15]; BGB combination, concentration series, at 5 µM): -25.5%
- inhibition ([15]; at 0.5 µM): -15.9% (inactive)
- inhibition ([15]; cisplatin combination, concentration series, at 5 µM): -8.88%
- inhibition ([16]; at 0.5 µM): -7.19% (inactive)
- inhibition ([16]; measured here: combo with BGB IC20, at 0.5 µM): -8.45%
- inhibition ([16]; measured here: combo with cisplatin IC20, at 0.5 µM): -23.8%
- inhibition ([17]; at 0.5 µM): -17.7% (inactive)
- inhibition ([17]; cisplatin combination, at 0.5 µM): -7.07%
- inhibition ([17]; cisplatin combination, at 5 µM): -5.39%
- inhibition ([17]; measured here: BGB IC40 combination 0.05 uM, at 0.05 µM): -19.6%
- inhibition ([17]; single agent, at 5 µM): -14%
- inhibition ([18]; at 0.5 µM): -28.5% (inactive)
- inhibition ([18]; cisplatin combo, at 5 µM): -44.1%
- inhibition ([18]; measured here: BGB IC40 combination, at 0.05 µM): -19.7%
- inhibition [18, 29]: -44.8%
- inhibition ([18]; single agent, at 5 µM): -28.1%
- inhibition ([19]; at 0.5 µM): -40.6% (inactive)
- inhibition [19, 27]: -40.6%
- inhibition [19, 28]: -43.7%
- inhibition ([19]; single agent, at 0.05 µM): -24.2%
- inhibition ([19]; single agent, at 5 µM): -21.8%

From PubChem BioAssay
